ALDH1A1 inh – blocks purified human ALDH1A1 activity. hit rate 7.3% among 220,000. P00352. Purified ALDH1A1, NADH fluorescence, propionaldehyde substrate. Potency, µM (doses to about 75.3 µM), for the others: at the top dose activity, negative = inhibition, usual class: inhibitors;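 also: plate controls were no enzyme wells and a reference inhibitor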
Target sequence (P00352 whole entry, looked up): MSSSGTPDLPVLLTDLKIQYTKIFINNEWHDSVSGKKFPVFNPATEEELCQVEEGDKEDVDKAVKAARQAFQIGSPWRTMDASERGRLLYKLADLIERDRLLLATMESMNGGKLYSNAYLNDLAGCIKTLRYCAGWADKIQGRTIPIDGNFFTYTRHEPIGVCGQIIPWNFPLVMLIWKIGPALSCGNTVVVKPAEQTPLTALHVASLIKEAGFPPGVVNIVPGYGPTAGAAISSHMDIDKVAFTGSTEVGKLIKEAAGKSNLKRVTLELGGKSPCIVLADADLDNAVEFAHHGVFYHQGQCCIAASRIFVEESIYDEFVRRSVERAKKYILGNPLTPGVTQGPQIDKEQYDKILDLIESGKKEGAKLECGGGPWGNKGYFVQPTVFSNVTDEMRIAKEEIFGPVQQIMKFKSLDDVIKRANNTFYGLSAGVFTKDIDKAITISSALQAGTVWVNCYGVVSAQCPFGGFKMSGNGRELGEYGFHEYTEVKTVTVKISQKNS
HTT ATP protect – protects HTT-Q103 PC12 cells, measured by ATP | PC12 HTT-Q103 induced, cytoprotection, ATP luminescence, 40 h | Potency, µM (series often up to 56.4 µM), for inactives: cytoprotection (ATP increase), hits mostly activators | hit rate 0.14% among 230,000; active = well fitted curve in the direction sought with a large enough effect; inconclusive = small, poorly fitted or top-dose-only effect, or another doubt; inactive = no such curve, though single readings can be large; an effect the other way counts as inactive or inconclusive; also: % of control where 0% means no effect; nearly all actives have a fitted effect of over 45% in size
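PC12 cells with ecdysone-inducible HTT exon 1 Q103-GFP, induced with 100 nM tebufenozide and co-treated with library compounds in a dose series (1536-well, 1500 cells/well). Cytoprotection read as ATP content by ATPlite luminescence.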
Lamin A splicing – LMNA splicing modulation; hit rate 0.01% among 200,000; HeLa LMNA splicing GFP/RFP minigene ratio, 48 h; Potency, µM (titrated, usually from 46.1 µM), inactives show at the top dose ratio change, negative = inhibition, actives largely listed as inhibitors; active = well fitted inhibition curve with a large enough effect in the signal ratio, with a control signal flat, not every such curve was filed as active; inconclusive = small, poorly fitted or top-dose-only effect, or effect the other way, or a change in a side signal; the % refers to the signal ratio; also: % is scaled to controls: 0 for no effect and ±100 for the full control effect
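Read-out is the ratio of GFP to DsRed2 object intensity, acquired by 488 nm laser-scanning cytometry on HeLa lamin A-EGFP minigene reporter cells. Compound incubation 48 hrs at 37 °C in Opti-MEM with 2% FBS; DMSO 0.5% final.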
HttQ103 aggreg – mutant huntingtin aggregation inhibition; Potency, µM (highest dose often 46.1 µM), without a hit: top-dose activity change, negative = inhibition, most hits filed as inhibitors; hit rate 1.1% among 220,000; AID 1688; PC12 HttQ103-GFP aggregates, Acumen cytometry, 40 h; active = well fitted curve in the direction sought with a large enough effect; inconclusive = small, poorly fitted or top-dose-only effect, or another doubt; inactive = no such curve, though single readings can be large; an effect the other way counts as inactive or inconclusive; also: % is scaled to controls: 0 for no effect and ±100 for the full control effect; nearly all actives have a fitted effect of over 60% in size
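Multiplexed with ATP-based cell death, this channel scores GFP aggregates in PC12 cells expressing inducible HTTex1-Q103-GFP. Induction used 100 nM tebufenozide; compounds were tested in concentration series.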
HPGD block – inhibitors of human 15-hydroxyprostaglandin dehydrogenase (HPGD); P15428; Potency, µM, for the others: at the highest dose activity change, negative = inhibition, most hits filed as inhibitors; purified HPGD, NADH fluorescence kinetic, PGE2 substrate; AID 894; hit rate 4.3% among 150,000; also: % is scaled to controls: 0 for no effect and ±100 for the full control effect
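20 nM HPGD preincubated 15 min at room temperature with compound in 50 mM Tris-HCl pH 8, 0.01% Tween 20. Started with 1 mM NAD+ and 30 uM prostaglandin E2; NADH fluorescence (360/450 nm) read 5 times over 30-s intervals, last minus first.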
The depositor's hits bear a star; ? = inconclusive; / = not tested or not shown; [ ] = another dose, or the depositor's remark. Rows were chosen to be rich in hits. Some 8.8% of all compounds tested hit in one or more screens of this group. Unless noted, calls follow the shape of the dose curve; as a rule, active = well fitted inhibition curve with a large enough effect (not every such curve was filed as active); inconclusive = small, poorly fitted or top-dose-only effect, or another doubt; inactive = no such curve, though single readings can be large or run the other way. Potency is read from the fitted curve at half-maximal effect.

SMILES | ALDH1A1 inh | HTT ATP protect | Lamin A splicing | HttQ103 aggreg | HPGD block
O=C(O)CN1C(=O)/C(=C/c2ccsc2)SC1=S | -11% | -15% | -11%[46 µM] | 13% | /
CCCn1c(N2CCN(C(=O)Nc3ccc(Cl)cc3)CC2)nc2ccccc21 | -5% | -4%[10 µM] | 8%[46 µM] | 0%[9.22 µM] | /
CCCCOc1ccc(C(=O)N2CCC(C)CC2)cc1 | -10% | -11% | 6% | -28% | 1µM*
O=C(CCC(=O)N1Cc2ccccc2Oc2ncccc21)NCc1cccc(Cl)c1 | / | / | -3%[46 µM] | / | /
O=C(Nc1c(C(=O)c2ccc(F)cc2)oc2ccccc12)c1cc(-c2ccccc2)on1 | / | / | 13%[46 µM] | / | /
O=C(NCc1cccs1)C1CCC(CNS(=O)(=O)c2cccs2)CC1 (configuration not stated) | 14µM* | 23%[10 µM] | 3% | 14% | -8%
N#CC1=C(N)Oc2cc(O)ccc2C1c1ccccc1 (configuration not stated) | ? | -1% | -13% | -10% | -3%
CCc1ccccc1NC(=S)N(CCCN(C)C)Cc1cc2cc3c(cc2[nH]c1=O)OCO3 | ? | 19%[10 µM] | / | 9%[9.22 µM] | /
CCN1C(=O)c2cccc3c(NC(=O)c4ccc(S(=O)(=O)N(C)C)cc4)ccc1c23 | 2.8µM* | 4%[1.9 µM] | ? | 5% | -11%
Cc1ccc(C(=O)NC2CC3CCCC(C2)N3C(=S)NCc2ccco2)cc1 (configuration not stated) | 22µM* | -4%[10 µM] | / | -13%[9.22 µM] | /
O=C(NC(NC(=S)N1CCOCC1)C(Cl)(Cl)Cl)c1ccc(Cl)cc1 (configuration not stated) | -7% | -19%[10 µM] | -28% | ? | -12%
CCNc1ncc2nc(CCc3ccccc3)c(=O)n(C)c2n1 | ? | -112% | / | / | ?
CCS(=O)CCSc1nc2ccccc2s1 (configuration not stated) | ? | -10% | 5% | -16% | 16µM*
COC(=O)c1ccc(/C=N/NC(=S)NCCN2CCOCC2)cc1 | 3% | -36% | -6%[46 µM] | 11% | /
Cc1ccccc1NC(=S)NCc1ccc2[nH]c3c(c2c1)CCCC3 | ? | / | ? | -28% | 20µM*
COc1ccc(CN2CCN(C(=O)c3cc(OC)c(OC)c(OC)c3)CC2)cc1OC | -12% | 7% | -11% | 5% | -3%
O=C(c1ccc(NS(=O)(=O)c2cccs2)cc1)N1CCN(c2ccccc2Cl)CC1 | ? | 13%[10 µM] | -22%[46 µM] | -24% | /
COC(=O)c1c(NC(=O)/C=C/C(=O)O)sc(C)c1-c1ccc(C(C)C)cc1 | 7.9µM* | -18%[10 µM] | ? | -30% | /
Cc1cc(SCC(=O)NC(=O)NCc2ccco2)nc2ccccc12 | ? | -53% | ? | 19% | -23%
C=CCn1c(=O)/c(=C/c2ccc(C)o2)s/c1=C(/C#N)C(=O)c1ccccc1 | 0.71µM* | -2%[10 µM] | -3% | -2% | -12%
CCCNC(=O)C1CCN(c2ccc(S(=O)(=O)N3CCOCC3)cc2Cl)CC1 | 6% | -6%[10 µM] | ? | -7% | 16µM*
N#Cc1ccc(NC(=O)COCc2cc(-c3ccc4c(c3)OCO4)on2)cc1 | / | / | -1%[46 µM] | / | /
O=C(O)CCCCCNC(=O)/C=C/c1ccco1 | 2% | -8%[10 µM] | 24%[46 µM] | -12%[9.22 µM] | /
O=C(CCCOc1ccc(Cl)cc1Cl)Nc1ccccc1C(=O)O | / | -14%[10 µM] | / | -15%[9.22 µM] | /
C[C@H]1OC(=O)CC[C@@H]2[C@]1(C)CCC1[C@@]2(C)CC[C@@]2(C)C3CC(C)(C)CC[C@]3(CO)CC[C@]12C (some centres not stated) | 4% | ? | / | / | -4%
SMILES | ALDH1A1 inh | HTT ATP protect | Lamin A splicing | HttQ103 aggreg | HPGD block
O=C(O)c1ccc(S(=O)(=O)c2ccc(Sc3ccc(C(=O)O)c(C(=O)O)c3)cc2)cc1 | -2% | / | 1%[46 µM] | / | /
O=C(CSc1ncn(-c2ccccc2)n1)Nc1nccs1 | 16% | 15% | 5% | -14% | 8%
O=C(NC1CCCCC1)C(=S)NCCc1ccccc1 | 18µM* | / | -3%[46 µM] | -4% | /
CC(C)N1C(=O)S/C(=C/c2cccnc2)C1=O | 13µM* | -17% | 12% | 3% | 1%
CCN(CC)S(=O)(=O)c1ccc(N2CCOCC2)c(NC(=O)COc2ccccc2)c1 | 0.22µM* | -19% | -15%[46 µM] | -4% | /
C/C(=N\Nc1cccc2cccnc12)c1ccc(N)cc1 | 8.9µM* | -41% | -26%[46 µM] | 5% | /
